# PLC-beta3 inh – inhibitors of human phospholipase C beta3. inhibition, % at 12.2 µM. Q01970. AID 720704. Purified PLC-beta3, fluorogenic substrate, fluorescence. 370,000 compounds, 0.18% hits; in the data active = inhibition above about 11%;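 also: 0% = median of compound wells on plate and 100% = full blocker control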
# Target sequence (Q01970 whole entry, looked up): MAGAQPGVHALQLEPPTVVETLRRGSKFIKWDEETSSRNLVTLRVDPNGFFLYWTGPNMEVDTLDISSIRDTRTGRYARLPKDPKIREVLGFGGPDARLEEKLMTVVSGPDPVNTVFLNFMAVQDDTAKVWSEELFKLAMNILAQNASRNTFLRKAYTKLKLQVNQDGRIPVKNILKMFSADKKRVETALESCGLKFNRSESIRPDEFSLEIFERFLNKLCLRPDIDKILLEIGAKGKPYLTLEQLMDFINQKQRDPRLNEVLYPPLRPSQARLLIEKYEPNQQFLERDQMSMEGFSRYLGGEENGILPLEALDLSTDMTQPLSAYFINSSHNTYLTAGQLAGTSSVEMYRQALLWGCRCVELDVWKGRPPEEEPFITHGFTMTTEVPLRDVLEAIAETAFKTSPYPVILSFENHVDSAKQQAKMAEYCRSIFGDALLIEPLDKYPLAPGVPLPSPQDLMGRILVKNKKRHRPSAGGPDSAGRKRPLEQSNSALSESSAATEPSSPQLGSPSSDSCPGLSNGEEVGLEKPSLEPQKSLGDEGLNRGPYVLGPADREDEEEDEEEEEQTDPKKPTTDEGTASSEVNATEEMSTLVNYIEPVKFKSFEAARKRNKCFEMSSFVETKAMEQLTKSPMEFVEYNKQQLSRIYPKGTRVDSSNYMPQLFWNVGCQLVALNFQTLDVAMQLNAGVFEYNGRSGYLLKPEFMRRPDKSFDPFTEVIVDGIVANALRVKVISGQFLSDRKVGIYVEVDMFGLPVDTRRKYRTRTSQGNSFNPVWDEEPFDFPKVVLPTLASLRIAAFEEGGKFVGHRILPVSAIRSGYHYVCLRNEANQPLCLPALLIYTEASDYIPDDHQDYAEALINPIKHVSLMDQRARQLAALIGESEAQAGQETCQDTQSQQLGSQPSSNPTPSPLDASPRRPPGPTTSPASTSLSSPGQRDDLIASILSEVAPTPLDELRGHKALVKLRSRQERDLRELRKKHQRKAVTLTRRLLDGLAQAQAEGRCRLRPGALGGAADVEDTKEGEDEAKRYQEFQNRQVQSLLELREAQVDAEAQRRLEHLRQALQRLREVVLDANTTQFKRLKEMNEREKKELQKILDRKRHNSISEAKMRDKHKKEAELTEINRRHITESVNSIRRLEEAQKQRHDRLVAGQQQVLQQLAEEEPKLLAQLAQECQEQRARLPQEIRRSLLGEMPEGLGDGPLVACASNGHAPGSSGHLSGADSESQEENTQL
# HGIII-sPLA2 inh – Inhibits HGIII-sPLA2 liposome hydrolysis, primary screen; QFRET BODIPY PC-A2 liposome hydrolysis, fluorescence; inhibition, % at 12.2 µM; 370,000 compounds, 0.56% hits;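 active = inhibition above mean plus 3 SD of compounds lying within the high and low control bounds, cut at about 19% in these data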;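 also: 0% = median of test compound wells and 100% = no enzyme DMSO wells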
# KLK7 zymogen act – proKLK7 (human) activation, primary screen; P49862; purified proKLK7, EDANS-DABCYL substrate fluorescence; 100% is mature enzyme control, 0% vehicle; activation, % at 7 µM; 370,000 compounds, 0.9% hits;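 active = activation above the mean of all tested compounds plus 3 SD, computed per campaign excluding outliers beyond control limits, cut at about 13% in these data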
# PLC-gamma1 inh – blocks human PLC-gamma1 enzyme activity | P19174 | purified PLC-gamma1, fluorogenic substrate, fluorescence | inhibition, % at 12.2 µM | 370,000 compounds, 0.84% hits | AID 720700; in the data active = inhibition above about 9.5%
# ADAM10 inh – ADAM10 inhibition, QFRET primary screen. O14672. recombinant ADAM10, EDANS/DABCYL FRET peptide cleavage, 3 h. inhibition, % at 7 µM. 370,000 compounds, 0.62% hits;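 active = inhibition above a per-campaign cutoff equal to the mean of compounds falling between control-based bounds plus 3 SD, cut at about 20% in these data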;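 also: 0% = DMSO wells while the 100% control is not disclosed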
# ADAM17 inh – inhibitors of human ADAM17. P78536. recombinant ADAM17, EDANS/DABCYL FRET peptide cleavage. inhibition, % at 6.95 µM. 370,000 compounds, 0.83% hits. AID 720648;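 active = inhibition above the mean of compounds lying between control limits plus 3 SD, set per campaign, cut at about 8.5% in these data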;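 also: 0% = DMSO-only wells as the low control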
# KLK7 act conf – confirmation of human kallikrein-7 zymogen activators. shares compounds with KLK7 zymogen act. 3,200 compounds, 68% hits. activation, % at 7 µM. purified proKLK7, EDANS-DABCYL substrate fluorescence; scaled: vehicle 0, mature enzyme 100. AID 686949;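 active = activation, as change over the incubation, above the mean of all tested compounds plus 3 SD, cut at about 13% in these data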
# EDANS interfere – counter-screen for kallikrein-7 activators: EDANS-DABCYL optical interference. EDANS-DABCYL substrate fluorescence interference, no enzyme, 4 h; solvent 0%, active enzyme control 100%. activation, % at 7 µM. 3,200 compounds, 80% hits. shares compounds with KLK7 zymogen act. AID 686952;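 active = activation above the all-compound mean plus 3 SD, ignoring values outside control-based bounds, cut at about 4.8% in these data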;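 also: value is the 4 h activation minus the activation read at time zero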
# EDANS interf – EDANS fluorescence interference in dose response, no enzyme. EC50, µM. 250 compounds, 20% hits. shares compounds with KLK7 zymogen act. EDANS-DABCYL peptide fluorescence interference. AID 720493;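 active = compounds that raise the fluorescence signal in this interference counterscreen, with EC50 at or below 10 µM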;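 also: intact quenched peptide substrate alone read at 355 nm excitation and 520 nm emission; signal is fluorescence gain from T0 to T4 after four hours at room temperature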
# * marks the source's active call; other numbers are inactive results; i = inactive; . = not tested or not shown. Rows were chosen to be rich in hits. Some 3.4% of all compounds tested hit in one or more screens of this group.
SMILES,PLC-beta3 inh,HGIII-sPLA2 inh,KLK7 zymogen act,PLC-gamma1 inh,ADAM10 inh,ADAM17 inh,KLK7 act conf,EDANS interfere,others
Cc1cc(NCCCN2CCOCC2)n2c(nc3ccccc32)c1C#N,i,-2,31*,i,i,i,66*,64*,
C[C@H](O)[C@@H]1CN2CCc3ccc(N4CCOCC4)cc3[C@@H]2C[C@@H]1N(C)C(=S)NCCc1ccccc1,-8,1,0,-7,-5,-2,.,.,
CCOC(=O)c1cc2c(=O)n3ccccc3nc2n(Cc2ccco2)c1=NC(=O)c1ccc(OC)cc1,i,-3,13*,i,i,i,105*,104*,
Cc1cc(=O)oc2ccc(OCc3ccccc3)cc12,-39,-1,2,-24,-101,-44,.,.,
O=c1nc(-c2ccccc2Cl)c2cc(F)ccc2[nH]1,-361,7,19*,-324,i,-292,31*,26*,EDANS interf=i
COc1ccc(OC)c(/C=N\NC(=O)c2c(C)nc3cc(C)ccn23)c1,i,-1,16*,i,i,-481,24*,-10,EDANS interf=>70
Cc1sc(-c2ccccn2)nc1OC(=O)c1ccc(Cl)c(Cl)c1,8,-2,0,8,5,1,.,.,
COc1ccc(C2Nc3ccccc3C(=O)N2NS(=O)(=O)c2ccccc2)c(OC)c1 (stereo not given),-262,6,18*,-184,-218,-91,35*,32*,
CC(=O)CC[C@H]1CC[C@]2(CCCN(S(=O)(=O)c3ccccc3)C2)O1,0,2,0,-2,-3,0,.,.,
COc1ccc(-c2coc3cc(O)c(OC)cc3c2=O)cc1,i,0,13*,i,i,-213,67*,54*,
Cc1cccn2c(=O)c3cc(C(=O)NCC4CCCO4)c(=N)n(CC4CCCO4)c3nc12 (stereo not given),i,-8,145*,i,i,i,33*,42*,
COc1cccc(/C=C/C(=O)Nc2ccc(C(=O)Nc3cccc(S(N)(=O)=O)c3)cc2)c1OC,-418,-10,77*,-260,-391,-172,79*,83*,
Cc1cc(NS(=O)(=O)c2ccc(NC(=O)Cc3ccc(Cl)c(Cl)c3)cc2)on1,-18,-55,0,-9,-8,-5,.,.,
COc1ccc(-c2cc(C(F)F)n3ncc(C(=O)N4CCN(C)CC4)c3n2)cc1,i,-5,15*,i,-462,-151,-4,-13,
O=C1CCC(=O)c2ccc3c4c(ccc1c24)CC3,-141,-12,8,-97,i,-189,.,.,
CC(=O)Nc1ccc(S(=O)(=O)NCCCCNS(=O)(=O)c2ccc(NC(C)=O)cc2)cc1,1,-1,-1,2,4,-6,.,.,
CCC(=O)c1cc2c(C)cc(=O)oc2c(C)c1OC(C)=O,-153,-6,453*,-130,-13,-7,804*,772*,
Nc1[nH]c(C(=O)c2ccccc2)c(-c2ccc3ccccc3c2)c1C(=O)NCc1cccc2ccccc12,-22,6,-1,-17,0,0,.,.,
CCN(CC)c1ccc2c(C)cc(=O)oc2c1,i,-1,27*,i,i,i,17*,26*,
O=c1cc(O)c2ccc(O)cc2o1,-13,1,6,-7,-37,-11,.,.,
Fc1ccc(NC(=S)NN=Cc2ccccc2Cl)cc1,1,12,0,1,12,3,.,.,
O=C(Cc1ccc2c(c1)OCO2)N1CCC(n2nc(-c3ccccc3)oc2=O)CC1,1,-2,.,2,3,-2,.,.,
CC[C@H](C)[C@H](NC(=O)CNC(=O)COc1cc2c(c3oc(=O)cc(C)c13)CCC(C)(C)O2)C(=O)O,i,13,50*,i,i,i,-1,-18,
Cc1oc2c(CN3CCCCC3)c(O)ccc2c(=O)c1-c1ccc(Br)cc1,i,-10,25*,i,i,-445,21*,17*,EDANS interf=>70
CS(=O)(=O)N1C[C@]2(c3ccccc3)CC1Cc1ccccc12,3,4,.,2,-2,-3,.,.,
SMILES,PLC-beta3 inh,HGIII-sPLA2 inh,KLK7 zymogen act,PLC-gamma1 inh,ADAM10 inh,ADAM17 inh,KLK7 act conf,EDANS interfere,others
C/C(CCc1ccco1)=N\NC(=O)CNc1cccc2ccccc12,-93,-9,33*,-81,-426,-109,8,6.1*,
COc1ccc(NC(=O)C2=CC(c3ccco3)=NS(=O)(=O)N2C)cc1,5,-9,0,5,0,1,.,.,
COCCN1CCn2c(nc3cc(NC(=O)NC4CCCCC4)ccc32)C1,i,-5,16*,i,i,-286,-22,-14,
COc1ccccc1-c1c(C)oc2c(CN3CCN(CCO)CC3)c(O)ccc2c1=O,i,5,72*,i,i,i,68*,75*,
Cc1c(NS(=O)(=O)c2cc3c(cc2Br)CCN3C(=O)C2CC2)c(=O)n(-c2ccccc2)n1C,2,-4,-1,1,-3,0,.,.,
CCCCC(=O)Nc1ccc(C)c(S(=O)(=O)N2CCCCCC2)c1,-4,4,0,6,-14,-2,.,.,
COc1ccc(-n2c(SCC(=O)N3CCCC3)nnc2-c2ccncc2)cc1,2,1,0,-2,0,0,.,.,
Cc1cc(=O)oc2c(CN3CCC(C)CC3)c(O)c(Cl)cc12,i,-1,70*,i,i,i,65*,66*,
COC(=O)c1[nH]c2ccccc2c1Sc1ccccc1,-7,-7,-1,-4,6,3,.,.,
Cc1ccc([C@@H]2C3COCC=C3C(C#N)=C(N)C2(C#N)C#N)o1 (stereo not given in full),-138,-21,13*,-105,-165,-63,53*,50*,
C=CCNC(=O)c1cc2cc(Cl)ccc2nc1N,-286,8,18*,-203,i,-201,16*,14*,

# Compound activity from PubChem.
